About 79,000 compounds went through this panel and 15% of them were active in at least one assay; those are over-represented in the sample as a whole. Cut-off read from the data, not from the text of the source: active = growth inhibition above about 70%; inactive = the rest.
Tests used:
[1] = NCI Yeast Anticancer Drug Screen. Data for the rad50 strain (AID 155);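 note: 0% = growth of vehicle-only cultures of the same strain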; details: S. cerevisiae rad50 strain growth inhibition; at 50.0 µM; active compounds read high
Summary of the method: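 Cells are treated with compound, grown, and their growth is then scored against vehicle-only cultures of the same repair-deficient yeast strain.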

[2] = NCI Yeast Anticancer Drug Screen. Data for the mec2-1 strain (AID 157); details: S. cerevisiae mec2-1 strain, at 50.0 µM, active compounds read high
Summary of the method: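 mec2-1 yeast strain, carrying an alteration in DNA damage repair or cell cycle control, was exposed to compounds; growth inhibition was measured relative to vehicle-treated controls.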

[3] = NCI Yeast Anticancer Drug Screen. Data for the sgs1 mgt1 strain (AID 161);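 note: 0% = growth of cultures given vehicle only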; details: S. cerevisiae sgs1 mgt1 strain, at 50.0 µM, active compounds read high
Summary of the method: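 Yeast cells carrying a defined DNA-repair defect were exposed to test compounds. Growth inhibition was measured relative to vehicle-treated controls.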

[4] = NCI Yeast Anticancer Drug Screen. Data for the cln2 rad14 strain (AID 165);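 note: 0% = growth equal to vehicle treated cultures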; details: S. cerevisiae cln2 rad14 strain, at 50.0 µM, active compounds read high
Summary of the method: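 Yeast carrying cln2 and rad14 alterations (cell cycle control and DNA damage repair) were exposed to compounds. Growth inhibition was measured against vehicle-treated controls.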

[5] = NCI Yeast Anticancer Drug Screen. Data for the bub3 strain (AID 167); details: S. cerevisiae bub3 mutant strain, at 50.0 µM, active compounds read high
Summary of the method: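 Part of a panel of yeast mutants defective in DNA damage repair or cell cycle regulation. Each strain is grown with compound, and inhibition is calculated relative to solvent-treated cultures.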

[6] = NCI Yeast Anticancer Drug Screen. Data for the mlh1 rad18 strain (AID 175); details: S. cerevisiae mlh1 rad18 strain growth inhibition; at 50.0 µM; active compounds read high
Summary of the method: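 Growth inhibition of the yeast strain was measured after compound exposure and expressed relative to vehicle-treated controls. The strain carries defined defects in DNA damage repair.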

Measured: growth inhibition

O=[N+]([O-])c1cccc2nsnc12
inactive: [1] 63.5% | [2] 30.6% | [3] 53.8% | [4] 16.6% | [5] -8.15% | [6] 43.6%

O=C(NN=C1CCCCC1)C(=O)NN=C1CCCCC1
inactive: [1] 34.1% | [2] 13.6% | [3] 13.5% | [4] -20.7% | [5] 10% | [6] 28.6%

N#Cc1ccc(NC(=O)Nc2cccc(C#N)c2)cc1
inactive: [1] -3.5% | [2] -12.3% | [3] -9.75% | [4] -15.1% | [5] -0.3% | [6] -15.6%

N#CC(=Nc1cccc(F)c1)C1=C(O)c2ccccc2C1=O
inactive: [1] 11.6% | [2] -2.6% | [3] 22.4% | [4] 27.6% | [5] 20.5% | [6] 18.8%

O=[N+]([O-])c1ccc(CO)cc1
inactive: [1] 0.15% | [2] 0.35% | [3] 8.85% | [4] 6.75% | [5] 22.1% | [6] 4.1%

Nc1ccccc1C(=O)Nc1ccc(Cl)cc1Cl
inactive: [1] -9.1% | [2] -22.4% | [3] 7.4% | [4] 4.85% | [5] 21.9% | [6] 2.35%

COC(=O)Nc1nc2ccc(C(=O)c3cccs3)cc2[nH]1
inactive: [1] -1.25% | [2] 33.4% | [3] 17.5% | [4] -35% | [5] 24.4% | [6] 19%

CCCCNC1(C#N)CCN(Cc2ccccc2)CC1
inactive: [1] -2.25% | [2] -7.95% | [3] -5.9% | [4] 6.75% | [5] -1.25% | [6] -5.7%

CCOC(=O)CNN
inactive: [1] -7.2% | [2] 9.3% | [3] -12.2% | [4] 9.75% | [5] -14.8% | [6] -30.1%

COc1cc([C@@H]2c3cc4c(cc3[C@H](O)[C@H]3COC(=O)[C@H]23)OCO4)cc(OC)c1OC
inactive: [1] -4.8% | [2] -8.55% | [3] 9.05% | [4] 5.1% | [5] 3.6% | [6] 9%

C[C@@H](c1ccccc1)[C@@H](C(=O)O)c1ccccc1
inactive: [1] 8.3% | [2] 5.4% | [3] 8.3% | [4] -38.6% | [5] -5.65% | [6] 29.7%

CC1(c2ccccc2)NC(=O)NC1=O (centres undefined)
inactive: [1] 26.7% | [2] -8.85% | [3] 0.8% | [4] -1.3% | [5] -7.65% | [6] 23.9%

CC(=O)Nc1ccc(NC(C)=O)c2c1C(=O)c1ccccc1C2=O
inactive: [1] 5.55% | [2] -24.1% | [3] -10.3% | [4] 2.15% | [5] -19.3% | [6] 23.9%

COC(=O)c1ccccc1Br
inactive: [1] -1.7% | [2] 7.8% | [3] 3.4% | [4] -22.1% | [5] -3.75% | [6] 6.45%

CC1C(=O)c2ccccc2CC1C(=O)O (centres undefined)
inactive: [1] -1.6% | [2] -15.6% | [3] 7.8% | [4] -22.2% | [5] -5.1% | [6] -21%

Cc1cccc(C(=O)N(C(C)C)C(C)C)c1
inactive: [1] -0.9% | [2] -4.95% | [3] -4.25% | [4] -50.8% | [5] 26.2% | [6] -0.35%

COc1cc2cc(OC(C)=O)c3cc4c(cc3c2c(OC)c1OC)OCO4
inactive: [1] -18.4% | [2] -10.8% | [3] -16.3% | [4] -5.2% | [5] -21.9% | [6] -25.1%

CC1CCCC(CC(N)=O)CC1 (centres undefined)
inactive: [1] 7.8% | [2] 1.05% | [3] 2.1% | [4] 1.3% | [5] 0.7% | [6] 4.2%

C[N+](C)(C)C(=O)c1ccccc1
inactive: [1] 21.6% | [2] 21.4% | [3] 22.1% | [4] 11.1% | [5] -1.15% | [6] 46.6%

COc1cc(/C=C/C(=O)c2ccccc2)cc(OC)c1OC
inactive: [1] -4.7% | [2] -5.8% | [3] -3% | [4] 34.5% | [5] -18.1% | [6] -2.3%

C/C=C/CC(C)C(O)C1C(=O)NC(CC)C(=O)N(C)CC(=O)N(C)C(CC(C)C)C(=O)NC(C(C)C)C(=O)N(C)C(CC(C)C)C(=O)NC(C)C(=O)NC(C)C(=O)N(C)C(CC(C)C)C(=O)N(C)C(CC(C)C)C(=O)N(C)C(C(C)C)C(=O)N1C (centres undefined)
inactive: [1] 17.3% | [2] 8.3% | [3] -5.45% | [4] 25.6% | [5] 22.7% | [6] 18.1%

COc1ccc(NC(=O)CCl)cc1
inactive: [1] 29.7% | [2] 12.8% | [3] 24.4% | [4] 17.9% | [5] 36.7% | [6] 23.6%

O=[N+]([O-])c1ccc(N=Nc2ccccc2)cc1
inactive: [1] 11.4% | [2] 12.2% | [3] -1.1% | [4] 21.2% | [5] -5.2% | [6] 14.8%

CCNCCCCNCCCCNCCCCNCCCCNCC
inactive: [1] -16.6% | [2] 4.25% | [3] -6.1% | [4] 11.2% | [5] 3.95% | [6] 6.7%

CC(C)COC(=O)COC(=O)OCCOCCOC(=O)OCC(=O)OCC(C)C
inactive: [1] 36.5% | [2] -8.7% | [3] 17.4% | [4] -26.9% | [5] 26.1% | [6] 8.6%

O=S(=O)(O)CC(O)CN1CCN(CCO)CC1 (centres undefined)
inactive: [1] -18.9% | [2] -35.8% | [3] -36.8% | [4] 5.45% | [5] -23.9% | [6] -6.3%

CCOC(=O)c1ccc(Nc2sc(C(=O)c3cccc([N+](=O)[O-])c3)c(N)c2C#N)cc1
inactive: [1] -9.95% | [2] -9.95% | [3] -0.95% | [4] 5.75% | [5] 2.8% | [6] 0.55%

NC(=S)NN=C1CCCC1
inactive: [1] 2.2% | [2] -5.8% | [3] 4.75% | [4] -19.6% | [5] -2.45% | [6] 7.75%

CC(=O)OCC1CCCO1 (centres undefined)
inactive: [1] -24.9% | [2] -9.45% | [3] -21.1% | [4] -44.1% | [5] 19.6% | [6] -32%

CC(=O)c1ccc2c(ccc3ccccc32)c1
inactive: [1] -13.1% | [2] -16.3% | [3] -12.6% | [4] -14.6% | [5] -5.4% | [6] 3.9%

CN(c1ccccc1)c1ncnc2c1ncn2C
inactive: [1] 2.65% | [2] -0.65% | [3] 1.75% | [4] -4.7% | [5] 29.9% | [6] 4.1%

CCC(C)(O)c1ccc(C)cc1 (centres undefined)
inactive: [1] 26.5% | [2] 33% | [3] 31.8% | [4] -21.1% | [5] 19.6% | [6] 6.4%

COc1ccc(-c2cc3c(nn2)-c2ccccc2C3=O)cc1
inactive: [1] 1.1% | [2] -16.7% | [3] -13% | [4] -10.4% | [5] -19.1% | [6] 5.45%

N#C/C(=C\c1cc(O)c(O)c(O)c1)C(N)=O
inactive: [1] 29.8% | [2] -14.8% | [3] 24.6% | [4] 2.6% | [5] 25.7% | [6] 35.5%
